CYP2C19 act = activators of human cytochrome P450 2C19; P33261; recombinant CYP2C19, luciferin-H EGE luminescence; hits give high values; 0 = fully inhibited enzyme, 1 = untreated enzyme; activation factor at 5 µM; 96,000 tested, under 10 active;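 active = activation factor of at least 2 at 5 µM in the primary screen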
Target sequence (P33261 whole entry, looked up): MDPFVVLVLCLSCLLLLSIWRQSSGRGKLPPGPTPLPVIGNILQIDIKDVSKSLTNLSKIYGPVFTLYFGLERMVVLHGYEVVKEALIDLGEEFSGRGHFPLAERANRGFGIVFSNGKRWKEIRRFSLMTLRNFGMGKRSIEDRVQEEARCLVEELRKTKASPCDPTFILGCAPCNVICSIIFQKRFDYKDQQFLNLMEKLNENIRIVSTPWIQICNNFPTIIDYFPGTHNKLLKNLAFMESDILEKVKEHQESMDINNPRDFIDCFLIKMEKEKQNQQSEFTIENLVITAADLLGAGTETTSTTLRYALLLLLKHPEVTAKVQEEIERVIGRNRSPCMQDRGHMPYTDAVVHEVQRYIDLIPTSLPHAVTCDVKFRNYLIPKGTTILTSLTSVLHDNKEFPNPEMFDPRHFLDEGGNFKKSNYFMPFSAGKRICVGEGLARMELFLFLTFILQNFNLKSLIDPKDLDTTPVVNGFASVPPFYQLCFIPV
CYP2C19 inh = human CYP2C19 inhibition | CYP2C19 Supersomes, luciferin-H EGE luminescence, 30 min | hit rate 21% among 96,000 | inhibition, % at 5 µM | AID 778 | P33261;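 active = CYP2C19 inhibition above a set limit at 5 µM in the primary screen, cut at about 50% in these data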
CYP2C9 activ = increases human cytochrome P450 2C9 activity; recombinant CYP2C9, luciferin-H conversion, luminescence; hits give high values; factor 1 = untreated enzyme, 0 = blocked; activation factor at 5 µM; hit rate 1.4% among 96,000;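 active = activation factor of 2 or more for CYP2C9 at a 5 µM dose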
CYP2C9 inh = human CYP2C9 inhibition | CYP2C9 Supersomes, luciferin-H conversion, luminescence | AID 777 | hit rate 20% among 96,000 | inhibition, % at 5 µM;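 active = blocking of liver enzyme CYP2C9 beyond about 50% at 5 µM, limit read from the data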
Measles CPE = protection of cells from measles virus; hit rate 1.5% among 140,000; Measles virus-infected cells, CPE protection, absorbance; protection (pct of control), % at 4 µM; in the data active = protection mostly above about 24%, no sharp cut-off; inactive = mostly below about 26%
Of the large screens only hits and unclear results are named; the others gave an inactive call. In the library only some 22% were active in any assay of this set; here they are far more common.

CCOC(=O)C1CCCN(c2nc3ccccc3nc2C(C#N)C(=O)OC(C)C)C1 (centres undefined)	none (no result: CYP2C19 act, CYP2C19 inh, CYP2C9 activ, CYP2C9 inh)
CCCOC(=S)N/C(=N\S(=O)(=O)c1ccccc1)c1ccccc1	CYP2C9 inh 67.0
Cc1cccc(N2CCc3c2nc2ccc(Br)cc2c3N)c1	none (no result: CYP2C19 act, CYP2C19 inh, CYP2C9 activ, CYP2C9 inh)
COc1ccc(-n2c(SCC(=O)Nc3nccs3)nc3c(c2=O)SCC3)cc1	none
CCCC(=O)N(CCN(C(=O)CCC)c1ccccc1)c1ccccc1	none (no result: CYP2C19 act, CYP2C19 inh, CYP2C9 activ, CYP2C9 inh)
COc1ccc(/C=C/C(=O)Nc2nonc2NC(C)=O)cc1	none (no result: CYP2C19 act, CYP2C19 inh, CYP2C9 activ, CYP2C9 inh)
Cc1ccc(-n2c(Cc3cccn3C)nnc2SCC(=O)Nc2ccc3c(c2)OCO3)cc1	CYP2C9 inh 56.1
Cc1cc(C(=O)CN2C(=O)CCC2=O)c(C)n1Cc1ccccc1	CYP2C19 inh 62
CCn1c(=O)cc(SCC(=O)N2CCN(C3CCCCC3)CC2)c2ccccc21	CYP2C19 inh 65, CYP2C9 activ 2.4
O=C(Nc1ccc(F)cc1)C1CCC(N2C(=O)c3ccccc3C2=O)CC1 (centres undefined)	CYP2C19 inh 78, CYP2C9 inh 51
Cc1ccc(CSCC(=O)N/N=C/c2cccc(OC3CSC3)c2)cc1	none (no result: CYP2C19 act, CYP2C19 inh, CYP2C9 activ, CYP2C9 inh)
COc1ccc(N2CCN(C(=O)c3ccc(S(=O)(=O)N4CCOCC4)cc3)CC2)cc1	none (no result: Measles CPE)
Cn1cc(S(=O)(=O)Nc2ccc(Br)cc2F)c(=O)n(C)c1=O	CYP2C9 inh 63, Measles CPE 61
Cc1cc(C)c(C(=O)Nc2ccc(S(=O)(=O)Nc3onc(C)c3C)cc2)c(C)c1	none
O=c1[nH]c2ccc(N=Cc3c(O)ccc4cc(Br)ccc34)cc2[nH]1	none (no result: CYP2C19 act, CYP2C19 inh, CYP2C9 activ, CYP2C9 inh)
CCC(C)NC(=O)CSc1nnc(-c2ccncc2)n1-c1ccc(OC)cc1 (centres undefined)	CYP2C19 inh 100, CYP2C9 inh 86
CCCCNC(=S)NNC(=O)CCn1nc(C)c(Br)c1C	none
CC(C)(C)c1ccc(COn2c(=O)c(-c3ccco3)[n+]([O-])c3ccccc32)cc1	none
CC(=O)NC1(c2nnnn2CCOC(=O)Nc2ccc(Cl)cc2)CCCCC1	CYP2C19 inh 95, CYP2C9 inh 71
N#C/C(C(N)=O)=c1/ccc2c(c1)N1C3=C(CCCC3)CC3CCCCC31N=2 (centres undefined)	CYP2C19 inh 54.4, CYP2C9 inh 89.4
CC(OC(=O)c1ccc2ncsc2c1)C(=O)NCc1ccccc1 (centres undefined)	none (no result: CYP2C19 act, CYP2C19 inh, CYP2C9 activ, CYP2C9 inh)
CC(C)c1cccc(C(C)C)c1NC(=O)COC(=O)c1ccc2c(c1)S(=O)(=O)c1ccccc1C2=O	none (no result: CYP2C19 act, CYP2C19 inh, CYP2C9 activ, CYP2C9 inh)
CCOc1ccccc1C(=O)Nn1c(C2CCC2)nc2ccccc2c1=O	none
Cc1nc2ccccc2c(=O)n1NC(=O)c1ccc(F)cc1Cl	CYP2C9 inh 81
CC(C)C(NC(=O)c1cccs1)c1nnc(SCC(=O)Nc2nccs2)n1C (centres undefined)	none
Cc1cc(COc2ccccc2OCc2cc(C)no2)on1	none
Cc1ccc(S(=O)(=O)/N=C2/NC(=O)/C(=C/c3cccnc3)S2)cc1	CYP2C19 inh 67.9, CYP2C9 inh 98.4
CSCCC(NC(=O)c1cccc(C)c1)C(=O)OCC(=O)NC(=O)c1cccn1C (centres undefined)	none (no result: CYP2C19 act, CYP2C19 inh, CYP2C9 activ, CYP2C9 inh)
O=C1c2ccccc2C(=O)N1CCCCN(C(=O)c1ccc([N+](=O)[O-])cc1)c1ccc(Cl)cc1	CYP2C9 inh 54.2
COc1ccc(S(=O)(=O)Nc2ccccc2SC)cc1C	CYP2C19 inh 98.7, CYP2C9 activ 2
CCC(=O)N(CCC(c1ccco1)c1ccccc1OC)Cc1cccs1 (centres undefined)	CYP2C19 inh 96, CYP2C9 inh 96
O=S(=O)(NCCOCC(F)(F)F)c1ccc2oc3ccccc3c2c1	none (no result: CYP2C19 act, CYP2C19 inh, CYP2C9 activ, CYP2C9 inh)
COC(=O)C1=C(C)NC(=O)/C1=C\c1cc(C)n(-c2ccccc2C)c1C	none
COc1ccccc1N1CCN(c2nc3c(C)cccn3c(=O)c2C=O)CC1	CYP2C19 inh 69
CCCCC(=O)NC1=NC(=O)C(C)(C)S1	none
COc1ccc(CCC(=O)Nc2cc(Cl)ccc2OC)cc1	CYP2C19 inh 100.3
CCOc1ccc(OCC)c(NC(=O)CCCN2C(=S)NC(C)(C)CC2C)c1 (centres undefined)	none (no result: CYP2C19 act, CYP2C19 inh, CYP2C9 activ, CYP2C9 inh)
Cc1cc2c(C)cc(=O)oc2c2c1NCCC2	CYP2C9 activ 3.1
CCCCOc1ccc(N2C(=O)CC(NCCc3ccc(S(N)(=O)=O)cc3)C2=O)cc1 (centres undefined)	none
O=C(CC12CC3CC(CC(C3)C1)C2)NCC(=O)OCc1cc(=O)oc2ccc3ccccc3c12	none (no result: CYP2C19 act, CYP2C19 inh, CYP2C9 activ, CYP2C9 inh)
COc1ccc2c(=O)c(-c3ccc4c(c3)OCO4)coc2c1	none (no result: CYP2C19 act, CYP2C19 inh, CYP2C9 activ, CYP2C9 inh)
Cc1nc2cc(-c3cccc(Cl)c3)nn2c(N2CCN(C(=O)c3ccco3)CC2)c1C	CYP2C19 inh 73, CYP2C9 inh 86 (no result: Measles CPE)
C=CCOC(=O)C(C#N)c1nc2ccccc2nc1N1CCN(Cc2ccc3c(c2)OCO3)CC1 (centres undefined)	CYP2C9 inh 57
CCN(CC)CCCN1C(=O)c2oc3ccccc3c(=O)c2C1c1cccc(OC)c1OC (centres undefined)	none
CCOC(=O)c1sc(N2N=C(C)/C(=C\c3ccc(OCC(=O)OC)cc3)C2=O)nc1C	none (no result: CYP2C19 act, CYP2C19 inh, CYP2C9 activ, CYP2C9 inh)
Cc1ccc(CSCCNC(=O)CCSc2ccccc2)cc1	CYP2C9 inh 65
COc1ccc(-c2nc(CSCC(=O)NCCC3=CCCCC3)c(C)o2)cc1OC	CYP2C19 inh 60
NC(=O)c1oc2ccccc2c1NC(=O)C1CCCCC1	CYP2C9 activ 2.7
COCCn1c(=S)[nH]c2cc(C(=O)N3CCc4ccccc43)ccc2c1=O	Measles CPE 59
COC(=O)CN(c1cc(Cl)ccc1OC)S(=O)(=O)c1ccc(OC)c(OC)c1	none (no result: CYP2C19 act, CYP2C19 inh, CYP2C9 activ, CYP2C9 inh)
CC1CCc2ccc(F)cc2N1S(=O)(=O)c1cccs1 (centres undefined)	CYP2C19 inh 62
O=C(Cn1c(C(=O)N2CCN(C3CCCC3)CC2)cc2sccc21)c1ccccc1	CYP2C19 inh 80.0
N#C/C(=C\N1CCN(Cc2ccc3c(c2)OCO3)CC1)c1nc2ccccc2s1	CYP2C19 inh 89
Cc1nn(CC2CCCCC2)c(N)c1-c1ccccc1	CYP2C19 inh 98, CYP2C9 inh 92
CCC(=O)N1CCN(c2nc(C)nc3sc(C)c(C)c23)CC1	none
CCC(C)NC(=O)Nc1ccc2c(c1)N(C)C(=O)c1ccccc1S2 (centres undefined)	CYP2C19 inh 70, CYP2C9 inh 97
O=C(Nc1ccc(Nc2ccccc2)cc1)c1ccc(Br)o1	CYP2C9 inh 51.4
Cc1ccc(C)n1-c1ccc(-c2nnc3n2CCCCC3)s1	CYP2C9 inh 64
Cn1nnnc1SCc1nnc(-c2ccc(Cl)cc2)o1	CYP2C19 inh 78
O=C(c1cccc(Cl)c1)N1CCN(Cc2ccccc2F)CC1	CYP2C19 inh 97, CYP2C9 inh 79
NC(=O)CSc1oc(-c2ccc(F)cc2)nc1S(=O)(=O)c1ccccc1	CYP2C19 inh 85
Cc1cccc2cc(CN(Cc3ccc(F)cc3)Cc3nnnn3C3CCCC3)c(=O)[nH]c12	none
Cc1cc(C)c2ccc(C)[n+]([O-])c2c1O	CYP2C9 activ 3.5
COc1ccc(S(=O)(=O)N2CCc3ccccc3C2)cc1OC	CYP2C19 inh 91, CYP2C9 activ 2.4
COc1ccc(CCN(Cc2cccs2)S(=O)(=O)c2ccc(S(=O)(=O)N3CCC(C)CC3)cc2)cc1OC	none (no result: CYP2C19 act, CYP2C19 inh, CYP2C9 activ, CYP2C9 inh)
COc1ccc(S(=O)(=O)NC(CC(=O)N2CCc3ccccc32)c2ccco2)cc1 (centres undefined)	none
O=C(COc1ccccc1)N1CCN(c2ncnc3c2cnn3-c2ccccc2)CC1	CYP2C19 inh 80, CYP2C9 inh 71
